Test results published in PubChem BioAssay.
Active and inactive are the calls of the source.

Biological target: NADPH oxidase 2 (Homo sapiens) (UniProt P04839)
Experiment: compounds shifting NOX2 Amplex Red fluorescence – cell-based, HEK293-NOX2, PMA-stimulated, NOX inhibitor project, primary screen (AID 1159); further: test concentration not given here
Conditions: 45 min, higher = more signal, called active from +8 up or from −8 down

Sequence of NADPH oxidase 2 (Homo sapiens) (P04839 whole entry, looked up): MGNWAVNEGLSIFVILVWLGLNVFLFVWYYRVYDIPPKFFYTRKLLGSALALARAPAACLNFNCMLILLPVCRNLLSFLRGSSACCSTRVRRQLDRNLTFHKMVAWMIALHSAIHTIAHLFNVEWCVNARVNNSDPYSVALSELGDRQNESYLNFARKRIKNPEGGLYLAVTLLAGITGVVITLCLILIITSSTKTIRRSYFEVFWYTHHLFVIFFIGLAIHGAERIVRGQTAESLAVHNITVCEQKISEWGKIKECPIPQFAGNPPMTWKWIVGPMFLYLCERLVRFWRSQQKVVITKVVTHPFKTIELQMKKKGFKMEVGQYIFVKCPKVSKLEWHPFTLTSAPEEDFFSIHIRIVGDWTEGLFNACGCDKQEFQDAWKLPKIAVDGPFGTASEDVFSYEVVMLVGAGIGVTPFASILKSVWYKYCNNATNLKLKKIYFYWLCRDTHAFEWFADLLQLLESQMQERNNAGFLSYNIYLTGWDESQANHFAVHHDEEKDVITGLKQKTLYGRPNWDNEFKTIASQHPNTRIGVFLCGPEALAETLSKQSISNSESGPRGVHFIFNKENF

z-score, inactive:
CC(C)N1CC=CC23O[C@@H]4C=CCCOC(=O)C4[C@H]2C(=O)N(CCCCCCO)[C@@H]3C1=O (stereo partly specified) 0.584
CCCNC(=O)[C@@H]1c2ccccc2C(=O)N(Cc2ccccc2Cl)[C@H]1c1ccc(CO)cc1 -0.988
CCN1C(=O)[C@H]2[C@H]3[C@H](O)[C@H](O)CC(=NOCc4ccccc4)[C@H]3CC[C@H]2C1=O -0.145
C[C@H](c1ccccc1)N1C(=O)[C@H]2[C@H]3[C@H](O)[C@H](O)CC(=O)[C@@H]3CC[C@H]2C1=O 0.292
COC(=O)C1=C(C)[C@@H](O)[C@@H](C)[C@H](c2c(OC)c(OC)c(C)c(OC)c2OC)O1 -0.101
CC(=O)OC[C@H]1O[C@H](CC=NOC[C@@H](C)[C@H](OCc2ccccc2)C(C)C)C=C[C@@H]1OC(C)=O -0.401
